Data on 108 sequences can be found in PubChem BioAssay AID1508600 (Functional Genomics Laboratory (NCATS/FGL), 2020).

About 3,700 (7%) of roughly 53,000 sequences were called active. The sample as a whole holds a higher share of actives than the screen did. A number with no mark means an inactive call.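 The calls were made as follows: active = gene knockdowns whose robust z-score for IL-1 alpha signal is at least 2 or at most -2, so actives lie on both sides; inactive = the rest.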

This test is described as follows: Components of the Cytosolic LPS Sensing Pathway: Gene Identification via Genome-wide siRNA Screen.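 Also: robust z of the log signal after scaling to non-targeting control siRNA wells of the plate.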 The note with it: RAW264.7 macrophages, IL-1a HTRF, actives lie on both sides, screened at 100 nM (by protocol), cells primed 5 h with Pam3CSK4 first. An outline of the steps: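 Supernatant IL-1a by HTRF from RAW264.7 cells primed with Pam3CSK4 (5 hours) and transfected with LipidA (24 hour) after 48h siRNA knockdown at 100 nM; cell viability checked with CellTiter-Glo.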
In general terms: In TR-FRET formats the signal depends on donor and acceptor labels being close together.
CCCAGAUGAACAAAUGACCTT against Tceanc: the z-score is 0.582.
For the sequence CCAAGUUCACAAUUGUUCUTT against Gimap8, the z-score is -0.263.
With GGGAAAGAUAAAUGUUUCCTT against Gucy1b1 the figure was 1.89; with GGCAGAUCUGAUCAACGGATT against Mtln, -2.14 (active).
With CGGUACUAAACAUUACCUCTT against Olfr633 the figure was 0.957; with CCAGUGAUAACUCUCUUGUTT against A830039N20Rik, 1.23; with “CCAAGUUCAUUCUUUUUGCTT against Cobll1”, 1.2.
With CCUAUAAAUGUCCUUAGUCTT against Ccdc115 the figure was 0.127; with GGCUACCUUCUACCUAAGGTT against Cyp2g1, 1.42.
On to GCCAAAUGAGUCAGAUACUTT against Ak3, for which the z-score was -0.402.
With GGUUUCAGAGCUAAACCCUTT against Larp4b the figure was 0.235; with GGGAGCCAAUGAAAUCAAGTT against Hmbox1, 3.31 (active).
As to GCUUCUUCCUUAGAUGGCATT against Kcnb1, the z-score is -1.32.
With GCUAGACCAGAAGAAAGUATT against Gid8 the figure was -1.65; with GCUGGAAUAUCAUUUCCCATT against Pdpk1, -1.01.
With “GGUGCAAGUUUUGGUGGGATT against Etfbkmt” the figure was 0.35; with CGACAUUUUACUAAGAGAUTT against Idnk, -0.895; with GGAGGAUUGUCCACAUGGATT against Ccl27a, 4.32 (active).
For GGGCUACUUCCUGACUAAATT against Ube2s, the z-score is -0.505.
With CCUCCAAGACUUAAAAGUATT against Csde1 the figure was 0.776; with CCUUAGUAUGUAUGUGGUATT against Map10, -2.65 (active).
With GGGCCUCAUCUUUGUGGUATT against Arf5 the figure was 0.359.
With GAUUAGCAUCCAUGAACACTT against Tcl1b2 the figure was 2.16 (active); with GGUCUUUAGCAGAGAAAAUTT against Zfp420, -0.201; with CGCUAUGAAACCUCACUAATT against E2f1, -0.598.
Consider GGCACUCAACACCUGUAUATT against Olfr640, for which the z-score is -1.34.
With GGCUAUAAUGAACCAGCUGTT against Ubr3 the figure was -0.208; with GCUGAAGACCGACUACAAGTT against Cnih1, 0.569; with GGAAUGAAGCCUGAACAGATT against Strc, 0.151.
As to GGACAAGAAGCCACUGACATT against Arrb1, the z-score is 2.2 (active).
Turning to GGAUUUGAGGUUUUAGGAATT against Qtrt2, the z-score is -0.0174.
CCUUUACACGUAAAAGAAGTT against Zfp445: the z-score is -0.194.
As for GGACCUGGAGUAUAUGCUGTT against Mgat4f, the z-score was -0.611.
With GGUUUCUGUUUUGUCACACTT against Slc22a13b the figure was -0.535; with GGAACUUGAACUAAAAAUGTT against Eaf1, 2.5 (active).
For CCUAAAAAGAGGAAAAGGGTT against Psg29, the z-score is -0.254.
As for GGAAAUCUGUUCUUGAAGGTT against Pcdhb4, the figure is -0.0811.
As for GGUAGACCUAGAACAGCACTT against Ttyh2, the z-score is -0.495.
With CGAUAUCUUACUUCUUUUGTT against E030011O05Rik, the z-score is 0.952.
As for UCCAAGCUGUUGUUUAUACTT against Acsl1, the figure is -0.0655; as for GGUCCAAGAGAAAUGUGUATT against Hacd4, -2.55 (active).
As for GGCAGUAAAUAGUAAGAAATT against Ccr9, the figure is -0.716; as for GGGCAGGGAUGUUUAGAUCTT against Homer2, 0.499.
As for GCCCAGCUCAAAUCUCCAUTT against Defb41, the figure is 1.05; as for CGUUUUACCACCGUGUGCUTT against Gfra1, -0.284.
Turning to GCUUUCACUAAUCAGUACATT against Setd5, the z-score was -0.0813.
With GCAGGACAACCAGCUGGUATT against Tmem107, the z-score is 3.43 (active).
With CCUUGUGCCAAAUACUUCATT against Inava the figure was -0.00772; with GGAGACAUAUGAGACUCUGTT against Fcer1g, 0.156.
As for CCACUUCCUUACGAUUGAUTT against Aadacl4fm1, the figure is -2.09 (active).
As to GGUGAUUUGCUCAAUCCAATT against Phox2a, the z-score is 0.611.
As for GGACUCUGAUCUGGAGUAGTT against Slc51a, the figure is -0.397; as for GGAAAGCACAUCCUCUUUGTT against Gpx6, 1.02.
As for GCACCUAGUUAAUGCUGCCTT against C2cd2, the figure is -2.15 (active); as for CGAUCACCAUGAUGAAUUCTT against Bex3, -0.128.
In the case of GCUUUCAUAGCUGGAAACCTT against Olfr173, the z-score is 0.452.
With CCUUACCCAGCAAUAAAAATT against Thegl the figure was 0.379.
With GCAGGAGGAUUAGUAAAUUTT against Ier2 the figure was 0.966.
As for GGACAAGAUGAUCUGCCUATT against Lrrc8a, the figure is 0.722; as for GGACACAGACAAUGAAAUGTT against Fetub, -2.35 (active); as for GGGCCAAUAAAGCAACUGCTT against Laptm5, 0.704.
In the case of GGAGAUUGACAUUAGCAACTT against Rps6ka2, the z-score is 3.02 (active).
As to GGAUCAAGACAAAAAACUUTT against Arhgap17, the z-score was -0.17.
With GGAGUUACGUAGAACUACCTT against Adam25 the figure was 0.543.
With GGAAGUUAAGCAUAGUUUCTT against Flrt3 the figure was 1.15.
Regarding GGCUUUGUAGCGAUAACAATT against D930030D11Rik, the z-score is -0.936.
As for GGAGCUUCAAGGUCUGUCGTT against Tmc6, the figure is -2.65 (active).
As for GGAGACCUCAGCUGAUAUUTT against Tmem109, the figure is 0.51; as for GCUGUGAAGAAUCAGAUAGTT against Aatf, -0.155; as for GCAAGAAGUAAUCAACUUUTT against Cnot9, -0.997.
With CAGAUCCAUCUCUUAAUGGTT against Olfr204 the figure was 0.383.
Take CCUUAAAAGUAACCACUGUTT against Slc6a6: the z-score is 2.38 (active).
As for GGUGGUUUUGUUUCUUUUUTT against Tab3, the figure is 0.643; as for “GGUUAAGGAUGCUCAAGUATT against Krt20”, -0.187.
As for GAAUGCUCUGAGACUUUUATT against Cd300c2, the figure is -2.48 (active); as for GGUGUGAGUGUAAGUUUAUTT against Wnt16, 1.1; as for GGCAAUGAAUUUAACAAUCTT against Zfp874a, -0.351.
As for GGCUUUCGGUUAUGACCAATT against Alas2, the figure is -0.385; as for GCUGGAUGGAGGCAAAGCATT against C1ql1, -1.38; as for GCGACAUAACUGCAUUCAATT against Kcnh1, 2.79 (active).
On to GGCUCUGAGACACAUCUACTT against Cpt1b, for which the z-score was -0.562.
Take CCAAAACCUCAUGCUGAAATT against Zfp758: the z-score was 0.396.
Consider GACAGGCGGCCUUCCGAGATT against Hyi, for which the z-score was -0.479.
With GCUACUAAGCACCUAGAGATT against Fxr2 the figure was -0.932; with GGCAAGAAAAAUCAGAUUGTT against Cyld, 3 (active).
With GGUCCACACCAGACAUCAATT against Wfdc5 the figure was 0.263; with CCGUAUGAACGUGUGAUAATT against Rasef, 0.142; with GGUAGAGCAUCAGUAUCUATT against Tex16, -0.47.
Regarding GGCCUCCAAUAAAGCUCAGTT against Ttc28, the z-score was -2.07 (active).
As for GGCUGAGAAACUGGAUGAATT against Rem1, the figure is -0.143.
On to GUCCUGAAAAUGCUAUUCUTT against Olfr68, for which the z-score was 0.281.
As for CCAGCAAAAUCACUUAAUATT against Emb, the figure is -0.648; as for GGACCUAAGCAGAAAACUGTT against Meis3, 0.789.
With GGAGAUCCGAGUGAGGAAUTT against Eif3b the figure was 2.91 (active).
With GGACAAGUUGUUGGACUACTT against Hltf the figure was -1.02.
With CUGUAUGUUAUCUCUACACTT against Olfr1513, the z-score was 0.469.
With GGAGUCUCCAAUGAAAUGUTT against Kcnma1 the figure was -0.464.
As for CCACAGAUUACAUUUAUCCTT against Sephs1, the figure is -1.19; as for GACCAACCCUCACUAAGCUTT against Tcstv3, -0.364; as for GGAACAAGAAACCACAAUGTT against Agpat1, 0.281.
Turning to GUUAUAGCGGCGAAGGUGUTT against Maml3, the z-score was 1.02.
As for GGACCUCCACCGUUACUACTT against Sgsh, the figure is 0.367.
As for GGAGUGUUUGAGAAAUACCTT against Pnpla7, the figure is 3.32 (active); as for GGAUUUGACCGGCUAAUACTT against Snrnp40, -0.776.
As for GGCCAUAGAUAUUCAAGGUTT against Olfr218, the figure is 0.293; as for GCUGGGAGUAAAAUUGACUTT against Cenpj, -0.65.
For GCUAUUGGAGAUAUAAUGGTT against Ace, the z-score is 1.58.
With GGCACAUAUGAGGACUACCTT against Myl6b the figure was 0.786.
